# PubChem BioAssay (Tox21)
# Records with an inconclusive call do not appear. Where a call stands in place of a potency, no number is given. Active and inactive are the calls of the source. The call rests on the fitted dose curve; in most records, active means well fitted cell-killing curve with a large enough effect in the repeat runs; inconclusive means weak or mixed curves, or effect the other way; inactive means no such curve, though single readings can be large or run the other way.
# Test: qHTS assay to identify small molecule antagonists of the progesterone receptor (PR) signaling pathway - cell viability counter screen (AID 1346798); further: nearly all actives have a fitted effect of over 50% in size
# Conditions: PR-UAS-bla HEK293T viability, CellTiter-Glo luminescence, 16 h; series mostly up to 92.4 µM
# From the text: National Center for Advancing Translational Sciences [NCATS]
# NIH Chemical Genomics Center [NCGC]
# U.S. Environmental Protection Agency [EPA]
# National Institutes of Environmental Health Sciences [NIEHS]
# National Toxicology Program [NTP]
# U.S. Food and Drug Administration [FDA]
# Progesterone receptor (PR), a nuclear hormone receptor, plays an important role in development, metabolic homeostasis and reproduction. It is activated by the steroid hormone progesterone. Endocrine disrupting chemicals (EDCs) and their interactions with steroid hormone receptors like PR causes disruption of normal endocrine function. To identify the compounds that inhibit PR signaling, a PR-UAS-bla GripTite cell line i.e. PR-UAS-bla HEK293T (Invitrogen, Carlsbad, CA, USA) containing a beta-lactamase reporter gene under the control of an UAS response element was used to screen Tox21 10K compound library. The cytotoxicity of the Tox21 compound library against the PR-bla cell line was tested in parallel by measuring the cell viability using CellTiter-Glo assay in the same wells.
# Tox21 Assay Protocol Summary:
# PR-UAS-bla HEK293T cells were dispensed at 3,000 cells/4 uL of assay medium containing 2% charcoal stripped FBS per well into black wall/clear-bottom 1536-well plates using a Multidrop Combi (ThermoFisher Scientific, Waltham, MA) dispenser. After the assay plates were incubated at a 37C and 5% CO2 for 4 hr, 23 nL of compounds dissolved in DMSO, positive controls or DMSO only was transferred to the assay plate by a Pintool station (Kalypsys, San Diego, CA), followed by addition of 1 uL of R5020 in assay medium using a Flying Reagent Dispenser (FRD, Aurora Discovery, San Diego, CA). The plates were incubated at 37C and 5% CO2 for 16 hr. Then 1 uL of LiveBLAzer B/G FRET substrate was added using a Flying Reagent Dispenser, the plates were incubated at room temperature for 2 hours, and fluorescence intensity was measured by an Envision plate reader (PerkinElmer, Shelton, CT). For cell viability readout that measures cytotoxicity, 4 uL/well of CellTiter-Glo reagent was added into the assay plates using a FRD. After 30 min incubation at room temperature, the luminescence intensity in the plates was measured using a ViewLux (PerkinElmer) plate reader.
# Potency means the concentration at half of the fitted maximal effect.
SMILES,Potency,"activity change, negative = cytotoxicity"
CCCN(CCC)C(=O)C(CCC(=O)OCCCN1CCN(CCOC(=O)Cc2c(C)n(C(=O)c3ccc(Cl)cc3)c3ccc(OC)cc23)CC1)NC(=O)c1ccccc1 (stereo not given),inactive,
CCCN(CCC)c1c([N+](=O)[O-])cc(C(F)(F)F)c(N)c1[N+](=O)[O-],34.3 µM (active),
Cc1oc(-c2ccccc2)nc1CCC(=O)c1ccc(CC2SC(=O)NC2=O)cc1 (stereo not given),inactive,
CC(=O)S[C@@H]1CC2=CC(=O)CC[C@]2(C)[C@H]2CC[C@@]3(C)[C@@H](CC[C@@]34CCC(=O)O4)[C@H]12,24.3 µM (active),
C[n+]1ccn(Cc2ccccc2)c1,inactive,
CCCCCCOC(=O)c1ccc(O)cc1,inactive,
Cc1onc(-c2ccccc2Cl)c1C(=O)N[C@@H]1C(=O)N2[C@@H]1SC(C)(C)[C@@H]2C(=O)O,inactive,
COc1cc(-c2nc(NC(=O)c3cc4cc(C)cc(C)c4n3CC(=O)O)sc2CCC2CCCCC2)c(OC)cc1Cl,14.1 µM (active),
CC(C)n1nc(-c2cc3cc(O)ccc3[nH]2)c2c(N)ncnc21,inactive,
CCCCCCCCCCn1cc[n+](CCCCCCCCCC)c1C,21.7 µM (active),
O=[N+]([O-])c1ccccc1Nc1ccccc1,inactive,
Nc1c(Cl)cc(Cl)cc1Cl,inactive,
C[C@]12CCC(=O)C=C1CC[C@@H]1[C@@H]2[C@@H](O)C[C@@]2(C)[C@H]1CC[C@]2(O)C(=O)COC(=O)CCC(=O)O,inactive,
CCCCCCCCOc1ccccc1C(=O)Nc1ccc(C(=O)OCC[N+](C)(CC)CC)cc1,29.8 µM (active),
CN(C)CCCOC1(Cc2ccccc2)CCCCCC1,inactive,
CCCCc1oc2ccc(NS(C)(=O)=O)cc2c1C(=O)c1ccc(OCCCN(CCCC)CCCC)cc1,18.8 µM (active),
CC(C)(C)C1CCC(CC2=C(O)c3ccccc3C(=O)C2=O)CC1 (stereo not given),inactive,
N#CSc1ccc(N)c([N+](=O)[O-])c1,inactive,
Cc1cc(N)c(S(=O)(=O)O)cc1Cl,inactive,
C/C(=C(/OCCOc1ccc(Cl)cc1)c1ccc(Cl)cc1Cl)n1ccnc1,13.3 µM (active),

SMILES,Potency,"activity change, negative = cytotoxicity"
O=C(Oc1cccc2cccnc12)c1ccccc1,4.22 µM (active),
O=CC=C(c1ccccc1)c1ccccc1,61.6 µM (active),
CCN(C(=O)c1cc(C)cc(OC[C@H](C)Nc2ccncc2)c1)C(C)C,inactive,
Cc1onc(-c2c(Cl)cccc2Cl)c1C(=O)N[C@@H]1C(=O)N2[C@@H]1SC(C)(C)[C@@H]2C(=O)O,inactive,
CCc1cc(Cc2cc(CC)cc(C(C)(C)C)c2O)c(O)c(C(C)(C)C)c1,38.6 µM (active),
CN1CCC(Nc2ncc3ncnc(Nc4ccc(F)c(Cl)c4)c3n2)CC1,16.8 µM (active),
CCCCCCCCCCC=O,inactive,
COc1cccc(N)c1,inactive,
CC1=C(/C=C/C(C)=C/C=C/C(C)=C/C=O)C(C)(C)CCC1,68.2 µM (active),
NC(=O)C1(N2CCCCC2)CCN(CCCN2c3ccccc3CCc3ccc(Cl)cc32)CC1,23.7 µM (active),
CCN(Cc1cccnc1)C(=O)c1cccc(Cl)c1[C@]1(C)C(=O)N(Cc2ccc(OC)cc2OC)c2ccc(Cl)cc21,inactive,
OCCN1CCN(CC/C=C2/c3ccccc3Sc3ccc(C(F)(F)F)cc32)CC1,23.7 µM (active),
Oc1ccc(C2(c3ccc(O)cc3)CC3CC2C2CCCC32)cc1 (stereo not given),41.6 µM (active),
CCCCN(CCCC)C(=O)N(CCCC)CCCC,inactive,
CC(C)CCCCCCCCCCCCCCC(=O)O,inactive,
O=[N+]([O-])c1cc(Cl)c(Cl)c(Cl)c1Cl,inactive,
NNC(=O)c1cccc(C(=O)NN)c1,inactive,
CC(C)(C)C(=O)OCOC(=O)[C@@H]1N2C(=O)[C@@H](NC(=O)[C@H](N)c3ccccc3)[C@H]2SC1(C)C,inactive,
CCC(CN)=C(c1ccccc1)c1ccccc1,inactive,
CC(NN)c1ccccc1 (stereo not given),,0.118% [at 18.9 µM] (inactive)
